The source of these data is PubChem BioAssay (EPA / NIEHS).

Assay [1] deals with Transcription factor E2F1 (Homo sapiens) (UniProt Q01094). The experiment in a line: ATG_E2F_CIS: Attagene CIS-FACTORIAL HepG2 Assay for human E2F Transcription Factor 1 (AID 2282935). The settings on record: HepG2 Attagene cis-reporter, E2F reporter RNA transcripts; actives raise or lower the signal. The essentials:
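HepG2 cells transiently transfected with multiplexed cis-element reporter units, dosed for 24 h. Reporter mRNA measured by RT-PCR, 6-FAM primer-extension labeling, HpaI digestion and capillary electrophoresis; bidirectional fit versus DMSO baseline.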

Assay [2] can be described thus: ATG_E_Box_CIS: Attagene CIS-FACTORIAL HepG2 Assay for human Enhancer Box (E-box) (AID 2282936). The settings on record: HepG2 E-box cis-reporter transcription, actives raise or lower the signal. The essentials:
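HepG2 cells transiently transfected with multiplexed cis-element reporter units sensing endogenous transcription factor activity; 24 h compound exposure. Reporter mRNA measured by RT-PCR, 6-FAM primer extension, HpaI digestion and capillary electrophoresis; bidirectional fit versus DMSO.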

A short description of assay [3]: ATG_M_61_CIS: Attagene CIS-FACTORIAL HepG2 Assay for M61 Transcription Factor (Internal Marker) (AID 2282937). The settings on record: HepG2 Attagene CIS-FACTORIAL M61 internal marker reporter; actives raise or lower the signal. In outline:
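Transfect HepG2 with MRTUs; dose 24 h; isolate RNA; reverse-transcribe with DNase I treatment; PCR-amplify, FAM-label and cut with HpaI for 2 h at 37 C; resolve by CE. Bidirectional fitting against DMSO.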

The nature of assay [4]: ATG_M_19_CIS: Attagene CIS-FACTORIAL HepG2 Assay for M19 Transcription Factor (Internal Marker) (AID 2282939). The settings on record: HepG2 Attagene CIS-FACTORIAL M19 internal marker reporter; actives raise or lower the signal. The essentials:
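Chemical-treated HepG2 (24 h) with MRTU constructs; reporter transcripts detected by fluorescent RT-PCR fragment analysis on capillary electrophoresis. Internal background marker, DMSO as baseline.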

The nature of assay [5]: ATG_ERE_CIS: Attagene CIS-FACTORIAL HepG2 Assay for Estrogen Response Element (ERE) (AID 2282940). The conditions noted are these: HepG2 ERE cis-reporter, Attagene RNA transcript; actives raise or lower the signal. The essentials:
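Human liver cells (HepG2) bearing transiently transfected, promoter-regulated reporter units were exposed 24 h. Reporter mRNA induction was detected by capillary electrophoresis of labelled RT-PCR products and fitted bidirectionally to DMSO.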

The nature of assay [6]: ATG_Ets_CIS: Attagene CIS-FACTORIAL HepG2 Assay for human Erythroblast Transformation Specific (ETS) (AID 2282941). The conditions noted are these: HepG2 ETS cis-reporter transcription, actives raise or lower the signal. The essentials:
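Steps: transfect HepG2 with multiple reporter units; treat compound 24 h; isolate RNA, DNase-treat, reverse-transcribe; PCR-amplify, label with 6-FAM, digest with HpaI; separate by capillary electrophoresis. Activity fitted both directions versus DMSO.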

Assay [7] addresses Hepatocyte nuclear factor 3-beta (Homo sapiens) (UniProt Q9Y261). The experiment in a line: ATG_FoxA2_CIS: Attagene CIS-FACTORIAL HepG2 Assay for human Forkhead box A2 (FOXA2) (AID 2282942). The settings on record: HepG2 cis-reporter transcription factor activity, 24 h; actives raise or lower the signal. The essentials: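 24 h dosing of HepG2 bearing cis-reporter constructs; mRNA readout by RT-PCR/CE fluorescence; bidirectional fit, DMSO baseline.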

Assay [8] can be described thus: ATG_FoxO_CIS: Attagene CIS-FACTORIAL HepG2 Assay for human Forkhead box O (FoxO) (AID 2282943). The conditions noted are these: HepG2 Attagene cis-reporter, FoxO element, mRNA; actives raise or lower the signal. The essentials:
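Values reflect reporter mRNA induction or loss in HepG2 cells 24 h post-dosing, fitted bidirectionally with DMSO as negative control and baseline. Detection used RT-PCR and fluorescence capillary electrophoresis.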

Assay [9] in a line: ATG_GATA_CIS: Attagene CIS-FACTORIAL HepG2 Assay for human GATA Binding Protein (AID 2282944). The settings on record: HepG2 GATA cis-element reporter, Attagene multiplex mRNA; actives raise or lower the signal. In outline:
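Transfected cis-reporter HepG2 cells were treated with chemicals for 24 hours. Total RNA was then converted to cDNA, amplified with reporter-specific primers and analysed by fluorescent capillary electrophoresis, using DMSO-treated wells as baseline.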

The nature of assay [10]: ATG_GLI_CIS: Attagene CIS-FACTORIAL HepG2 Assay for human Zinc Finger Protein GLI1 (AID 2282945). The conditions noted are these: HepG2, Attagene cis-factorial reporter mRNA, GLI element; actives raise or lower the signal. The essentials:
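HepG2 cells transiently transfected with cis-promoter multiplexed reporter units report endogenous transcription factor activity. After 24 h chemical exposure, reporter mRNA was quantified by RT-PCR, 6-FAM labelling, HpaI digestion and capillary electrophoresis, with bidirectional fitting against DMSO.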

A short description of assay [11]: ATG_ISRE_CIS: Attagene CIS-FACTORIAL HepG2 Assay for human Interferon Regulatory Factor 1 (IRF1) binding to an Interferon-Stimulated Response Element (ISRE) (AID 2282948). The conditions noted are these: HepG2 ISRE cis-reporter (Attagene), mRNA transcription readout; actives raise or lower the signal. The essentials:
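Transfected HepG2 (multiple reporter transcription units, cis elements) dosed 24 h. RNA → oligo(dT) RT → PCR → 6-FAM primer extension → HpaI → CE. DMSO = negative control/baseline.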

The nature of assay [12]: ATG_M_32_CIS: Attagene CIS-FACTORIAL HepG2 Assay for M32 Transcription Factor (Internal Marker) (AID 2282949).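 Note: background control marker of the multiplexed CIS panel rather than a real target.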 The conditions noted are these: HepG2 Attagene cis-factorial M32 reporter, mRNA; actives raise or lower the signal. The essentials:
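Internal background marker read-out: RT-PCR/capillary electrophoresis fluorescence of reporter transcripts from transiently transfected HepG2 cells after 24 h chemical exposure. Activity fitted bidirectionally relative to DMSO negative control.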

Assay [13] can be described thus: ATG_M_06_CIS: Attagene CIS-FACTORIAL HepG2 Assay for M06 Transcription Factor (Internal Marker) (AID 2282950). The settings on record: HepG2 Attagene CIS-FACTORIAL M06 internal marker reporter; actives raise or lower the signal. The essentials: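 Cells (HepG2, transiently carrying cis-driven reporter units) receive chemical for 24 h before RNA isolation. Reporter cDNA is PCR-amplified, FAM-labelled by primer extension, HpaI-digested and sized on a capillary analyser.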

Assay [14] deals with Hypoxia-inducible factor 1-alpha (Homo sapiens) (UniProt Q16665). The experiment in a line: ATG_HIF1a_CIS: Attagene CIS-FACTORIAL HepG2 Assay for human Hypoxia Inducible Factor 1 (HIF1A) (AID 2282951). The settings on record: HepG2 Attagene cis-factorial HIF1a reporter transcription; actives raise or lower the signal. In outline: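 After 24 h chemical exposure of reporter-transfected HepG2 cells, reporter cDNA was PCR-amplified, labelled by 6-FAM primer extension (2 min 95 C, 20 s 68 C, 10 min 72 C), HpaI-cut (2 h, 37 C) and analysed by CE.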

The target in assay [15] is Hepatocyte nuclear factor 6 (Homo sapiens) (UniProt Q9UBC0). Briefly: ATG_HNF6_CIS: Attagene CIS-FACTORIAL HepG2 Assay for human Hepatocyte Nuclear Factor 6 (HNF6) (AID 2282952). The settings on record: HepG2 Attagene cis-factorial HNF6 reporter transcription; actives raise or lower the signal. The essentials:
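HepG2 cells transiently transfected with cis-element-driven multiplexed reporter units measuring endogenous transcription factor activity. After 24 h exposure, reporter mRNA quantified by RT-PCR, FAM-labelled fragments and capillary electrophoresis; bidirectional fitting versus DMSO.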

The target of assay [16] is Heat shock factor protein 1 (Homo sapiens) (UniProt Q00613). The experiment in a line: ATG_HSE_CIS: Attagene CIS-FACTORIAL HepG2 Assay for human Heat Shock Transcription Factor 1 (HSE) (AID 2282953). The conditions noted are these: HepG2 HSE cis-reporter, Attagene RNA transcription; actives raise or lower the signal. The essentials:
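Liver-derived HepG2 cells carry transiently introduced multiple reporter units governed by cis promoters. Reporter RNA measured 24 h post-dose through reverse transcription, PCR amplification, fluorescent labelling and capillary electrophoresis, normalised to DMSO.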

Assay [17] can be described thus: ATG_MRE_CIS: Attagene CIS-FACTORIAL HepG2 Assay for human Metal Responsive Element (MRE) (AID 2282954). The settings on record: HepG2 MRE cis-reporter transcription, Attagene multiplex; actives raise or lower the signal. The essentials:
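HepG2 cells transiently transfected with multiple cis-element reporter units measure endogenous MTF1-driven transcription. After 24 h compound exposure, reporter mRNA is quantified by RT-PCR with 6-FAM labelling, HpaI digestion and capillary electrophoresis; bidirectional fits versus DMSO.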

Assay [18] deals with Bile acid receptor (Homo sapiens) (UniProt Q96RI1). Briefly: ATG_IR1_CIS: Attagene CIS-FACTORIAL HepG2 Assay for human Nuclear Receptor Subfamily 1 Group H Member 4 (NR1H4), IR1 submotif (AID 2282946). The settings on record: IR1 reporter transcription, actives raise or lower the signal. In outline:
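Transient MRTU transfection, HepG2; 24 h dosing; RNA → RT-PCR → 6-FAM primer extension → HpaI digest → capillary electrophoresis fluorescence. Gain/loss of signal fitted relative to DMSO.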

The nature of assay [19]: ATG_GRE_CIS: Attagene CIS-FACTORIAL HepG2 Assay for human Glucocorticoid Response Elements (GRE) (AID 2282947). The conditions noted are these: HepG2 GRE cis-reporter, Attagene multiplex mRNA; actives raise or lower the signal. The essentials: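 HepG2 cells transiently transfected with multiple cis-promoter reporter units measure endogenous TF activity; 24 h compound exposure. Reporter mRNA quantified by RT-PCR, FAM labelling, HpaI digestion and capillary electrophoresis; bidirectional fit vs DMSO baseline.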

The structures appear in SMILES notation. Active and inactive are the calls of the source. Rule for the calls: active = hit-call score of the fitted dose curve at least 0.9, where 1 is the maximum; inactive = score below 0.9.

Sequence of Transcription factor E2F1 (Homo sapiens) (Q01094 whole entry, looked up): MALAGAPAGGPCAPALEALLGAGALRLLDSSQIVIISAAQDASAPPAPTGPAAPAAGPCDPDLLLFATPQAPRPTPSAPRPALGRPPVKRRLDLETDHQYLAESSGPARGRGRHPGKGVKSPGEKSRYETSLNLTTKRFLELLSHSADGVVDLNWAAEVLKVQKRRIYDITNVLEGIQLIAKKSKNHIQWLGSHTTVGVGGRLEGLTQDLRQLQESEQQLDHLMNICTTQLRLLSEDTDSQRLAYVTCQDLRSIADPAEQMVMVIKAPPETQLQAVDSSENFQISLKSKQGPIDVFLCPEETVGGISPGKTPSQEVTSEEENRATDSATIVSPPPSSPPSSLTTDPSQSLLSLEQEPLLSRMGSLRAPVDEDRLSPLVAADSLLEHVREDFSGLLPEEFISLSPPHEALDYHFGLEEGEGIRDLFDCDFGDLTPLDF
Sequence of Hepatocyte nuclear factor 3-beta (Homo sapiens) (Q9Y261 whole entry, looked up): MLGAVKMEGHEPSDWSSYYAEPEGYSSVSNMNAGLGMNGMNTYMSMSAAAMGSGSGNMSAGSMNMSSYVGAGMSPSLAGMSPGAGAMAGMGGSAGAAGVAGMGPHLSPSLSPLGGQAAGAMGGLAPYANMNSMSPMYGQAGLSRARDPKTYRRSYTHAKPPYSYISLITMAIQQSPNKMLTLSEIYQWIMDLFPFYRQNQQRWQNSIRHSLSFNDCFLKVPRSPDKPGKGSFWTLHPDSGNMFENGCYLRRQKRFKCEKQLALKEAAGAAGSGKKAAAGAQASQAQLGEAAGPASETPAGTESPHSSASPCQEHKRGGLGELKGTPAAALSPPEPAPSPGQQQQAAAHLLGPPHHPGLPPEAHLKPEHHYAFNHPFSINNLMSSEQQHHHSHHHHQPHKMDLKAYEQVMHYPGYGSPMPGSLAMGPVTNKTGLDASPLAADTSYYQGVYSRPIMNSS
Sequence of Bile acid receptor (Homo sapiens) (Q96RI1 whole entry, looked up): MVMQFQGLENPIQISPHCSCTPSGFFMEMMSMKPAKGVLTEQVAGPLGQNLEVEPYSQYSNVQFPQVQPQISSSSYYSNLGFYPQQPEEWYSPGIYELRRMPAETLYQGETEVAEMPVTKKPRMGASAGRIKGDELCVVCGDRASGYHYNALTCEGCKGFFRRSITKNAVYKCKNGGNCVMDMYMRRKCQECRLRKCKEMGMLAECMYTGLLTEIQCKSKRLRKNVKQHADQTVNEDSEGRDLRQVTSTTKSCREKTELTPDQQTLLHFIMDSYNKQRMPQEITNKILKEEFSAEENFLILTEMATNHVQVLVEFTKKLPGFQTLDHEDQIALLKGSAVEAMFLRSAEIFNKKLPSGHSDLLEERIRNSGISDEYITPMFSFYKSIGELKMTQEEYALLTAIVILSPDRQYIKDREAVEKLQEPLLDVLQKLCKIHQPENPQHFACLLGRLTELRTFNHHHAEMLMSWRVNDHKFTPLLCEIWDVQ
Sequence of Hepatocyte nuclear factor 6 (Homo sapiens) (Q9UBC0 whole entry, looked up, the tested form may be a part): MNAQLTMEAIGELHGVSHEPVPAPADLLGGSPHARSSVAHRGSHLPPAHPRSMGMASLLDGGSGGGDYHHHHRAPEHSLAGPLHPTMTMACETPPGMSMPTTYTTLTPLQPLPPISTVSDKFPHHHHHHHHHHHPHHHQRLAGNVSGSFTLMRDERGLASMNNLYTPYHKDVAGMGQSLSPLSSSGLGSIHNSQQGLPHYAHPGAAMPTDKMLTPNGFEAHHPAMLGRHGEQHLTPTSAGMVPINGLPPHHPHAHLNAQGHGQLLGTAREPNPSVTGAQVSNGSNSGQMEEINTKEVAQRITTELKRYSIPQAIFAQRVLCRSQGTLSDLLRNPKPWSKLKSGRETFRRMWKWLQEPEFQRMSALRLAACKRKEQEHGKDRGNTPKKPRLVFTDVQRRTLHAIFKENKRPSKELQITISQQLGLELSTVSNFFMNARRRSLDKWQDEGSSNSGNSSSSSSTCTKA
Sequence of Hypoxia-inducible factor 1-alpha (Homo sapiens) (Q16665 whole entry, looked up): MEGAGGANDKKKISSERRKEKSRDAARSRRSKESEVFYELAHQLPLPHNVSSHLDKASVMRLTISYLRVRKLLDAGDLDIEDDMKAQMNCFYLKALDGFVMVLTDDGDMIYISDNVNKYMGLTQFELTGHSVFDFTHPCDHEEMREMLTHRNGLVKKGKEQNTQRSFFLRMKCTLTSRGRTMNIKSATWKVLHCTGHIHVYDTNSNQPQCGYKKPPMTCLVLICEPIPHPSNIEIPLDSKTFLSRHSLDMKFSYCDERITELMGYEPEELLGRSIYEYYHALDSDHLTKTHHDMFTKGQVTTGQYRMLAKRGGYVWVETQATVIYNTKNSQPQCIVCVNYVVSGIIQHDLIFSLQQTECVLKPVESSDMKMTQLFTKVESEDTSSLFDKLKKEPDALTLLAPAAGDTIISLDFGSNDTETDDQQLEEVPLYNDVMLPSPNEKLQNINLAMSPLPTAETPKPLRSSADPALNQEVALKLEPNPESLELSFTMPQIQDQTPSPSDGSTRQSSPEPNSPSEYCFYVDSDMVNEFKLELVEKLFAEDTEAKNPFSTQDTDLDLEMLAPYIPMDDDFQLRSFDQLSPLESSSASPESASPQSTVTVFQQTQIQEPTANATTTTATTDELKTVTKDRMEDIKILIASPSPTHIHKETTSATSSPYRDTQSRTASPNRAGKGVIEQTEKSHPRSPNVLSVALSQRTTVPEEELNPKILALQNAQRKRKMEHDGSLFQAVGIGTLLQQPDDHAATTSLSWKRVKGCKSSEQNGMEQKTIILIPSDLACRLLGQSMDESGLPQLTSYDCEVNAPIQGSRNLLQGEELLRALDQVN
Sequence of Heat shock factor protein 1 (Homo sapiens) (Q00613 whole entry, looked up): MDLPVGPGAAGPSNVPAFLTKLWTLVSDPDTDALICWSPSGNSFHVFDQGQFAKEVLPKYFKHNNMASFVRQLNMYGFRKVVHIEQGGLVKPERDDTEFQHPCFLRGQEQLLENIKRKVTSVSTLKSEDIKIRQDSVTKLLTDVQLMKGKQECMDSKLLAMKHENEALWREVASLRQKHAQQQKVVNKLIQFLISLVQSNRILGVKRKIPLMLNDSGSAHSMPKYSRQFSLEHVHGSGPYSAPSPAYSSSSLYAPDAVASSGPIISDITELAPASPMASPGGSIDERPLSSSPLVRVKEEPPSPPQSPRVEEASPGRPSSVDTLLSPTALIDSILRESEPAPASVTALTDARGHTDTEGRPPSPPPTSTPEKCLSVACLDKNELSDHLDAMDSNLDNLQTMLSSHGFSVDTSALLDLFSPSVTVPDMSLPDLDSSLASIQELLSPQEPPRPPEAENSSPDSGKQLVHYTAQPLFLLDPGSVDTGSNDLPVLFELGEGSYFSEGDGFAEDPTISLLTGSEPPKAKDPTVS

Take `CCSC(=O)N1CCCCCC1`: the result in [1], in assay [2], in assay [3], in assay [4], in [5] and in assay [6] was inactive. The call in assay [7], in assay [8], in assay [9], in assay [10], in assay [11] and in assay [12] was inactive. Moreover, the call in [13], in assay [14], in [15], in assay [16] and in assay [17] was inactive.
Take `CC(C)Nc1nc(Cl)nc(NC(C)C)n1`: the outcome in assay [1], in assay [2], in assay [3], in assay [4], in assay [5] and in [6] was inactive. The compound was classed as inactive in assay [7], in assay [8], in [9], in assay [10], in assay [11] and in [12]. Besides, the compound was classed as inactive in [13], in assay [14], in [15], in assay [16] and in assay [17].
For the compound `CNC(=O)Oc1cccc2ccccc12`, the call in [1], in assay [3], in [4], in assay [6], in assay [7] and in assay [8] was inactive. Also, the compound was called inactive in assay [9], in [10], in assay [18], in assay [11], in [12] and in assay [13]. In addition, the call in [14], in assay [15] and in assay [16] was inactive. The AC50 in [2] is 9.92 µM (active); in assay [5] it was 50 µM (active); in [17], 50 µM (active).
With `COc1ccc(-c2ccccc2)cc1NNC(=O)OC(C)C`, the result in assay [1], in [2], in [3], in [4], in [5] and in [6] was inactive. The outcome in assay [7], in [8], in [9], in assay [10], in assay [18] and in [11] was inactive. Further, the compound was classed as inactive in [12], in [13] and in assay [15]. For the same compound, the AC50 is 13.2 µM (active) in [19], 22.8 µM (active) in assay [14], 50 µM (active) in assay [16] and 22.7 µM (active) in [17].
For the compound `Cc1c(COC(=O)[C@@H]2[C@H](/C=C(\Cl)C(F)(F)F)C2(C)C)cccc1-c1ccccc1`, the call in assay [1], in assay [2], in [3], in assay [4], in [6] and in [7] was inactive. Moreover, the outcome in [8], in assay [9], in assay [10], in [18], in assay [11] and in assay [12] was inactive. In addition, the compound was classed as inactive in assay [13], in [14], in assay [15], in assay [16] and in assay [17]. The concentration at half-maximal activity (AC50) in assay [5] is 20.9 µM (active).
In the case of `O=P(O)(O)CCCl`, the compound was called inactive in assay [1], in [2], in assay [3], in assay [4], in [5] and in assay [6]. For the same compound, the compound was called inactive in assay [7], in assay [8], in assay [9], in assay [10], in [18] and in assay [11]. Besides, the outcome in [12], in [13], in assay [14], in assay [15], in [16] and in assay [17] was inactive.
Take `N#Cc1c[nH]cc1-c1cccc2c1OC(F)(F)O2`: the result in assay [1], in [2], in assay [3], in assay [4], in assay [7] and in assay [8] was inactive. The result in [9], in assay [10], in assay [19], in [11], in assay [12] and in assay [13] was inactive. The call in assay [14], in [15] and in assay [16] was inactive. Besides, the concentration at half-maximal activity (AC50) in assay [5] was 5.84 µM (active); in [6] it was 29 µM (active); in [17], 8.67 µM (active).

One may read the AC50 as the concentration at which the activity in the assay is half-maximal.
